Source: PubChem BioAssay (EPA / NIEHS)
Records with an inconclusive call do not appear. Activity calls are given as the source filed them. How the source made its calls: active means hit-call score of the fitted dose curve at least 0.9, where 1 is the maximum; inconclusive means response in the unintended direction; inactive means score below 0.9.

The compounds below were run against Cellular tumor antigen p53 (Homo sapiens) (UniProt P04637) (assay: TOX21_p53_BLA_p5_ratio: Tox21 HCT-116 p53 Agonism Beta-lactamase Assay, Ratio, Phase 5 (AID 2283599)).
Sequence of Cellular tumor antigen p53 (Homo sapiens) (P04637 whole entry, looked up, the tested form may be a part): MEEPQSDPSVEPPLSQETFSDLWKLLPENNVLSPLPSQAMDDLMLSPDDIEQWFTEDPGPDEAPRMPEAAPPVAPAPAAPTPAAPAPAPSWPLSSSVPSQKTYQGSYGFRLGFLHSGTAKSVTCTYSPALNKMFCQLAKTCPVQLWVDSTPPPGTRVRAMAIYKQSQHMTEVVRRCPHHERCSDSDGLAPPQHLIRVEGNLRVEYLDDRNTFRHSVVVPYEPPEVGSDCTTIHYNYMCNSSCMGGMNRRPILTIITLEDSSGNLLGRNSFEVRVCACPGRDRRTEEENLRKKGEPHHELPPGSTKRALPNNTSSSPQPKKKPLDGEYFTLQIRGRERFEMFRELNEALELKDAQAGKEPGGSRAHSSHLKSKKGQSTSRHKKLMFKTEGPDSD
Excerpt: TOX21_p53_BLA_p5 is a cell-based, single-readout assay that uses HCT116, a human intestinal cell line, […] in a 1536-well plate.TOX21_p53_BLA_p5_ratio is an assay readout measuring reporter gene via receptor activity and designed using inducible reporter (beta lactamase induction) detected with GAL4 b-lactamase reporter gene. The signal is derived from the ratio of cleaved (ch2) to uncleaved (ch1) reporter gene substrate used as the measure of target activity.Data from the assay component TOX21_p53_BLA_p5_ratio was analyzed into 1 assay endpoint. This assay endpoint, TOX21_p53_BLA_p5_ratio, was analyzed in the positive analysis fitting direction relative to DMSO as the negative control and baseline of activity. Using a type of inducible reporter, gain-of-signal activity can be used to understand changes in the reporter gene as they relate to the gene TP53. Furthermore, this assay endpoint can be referred to as a primary readout, because this assay has produced multiple assay endpoints and this ratio serves a reporter gene function to understand target activity. To generalize the intended target to other relatable targets, this assay endpoint is annotated to the DNA binding intended target family, where the subfamily is tumor suppressor.
Thawing Method: Place 14 mL of pre-warmed thaw medium into a 15 mL of conical tub. Remove the vial of cells to be thawed from liquid nitrogen and thaw rapidly by placing at 37C in a water bath with gentle agitation for 1-2 minutes. Decontaminate the vial by wiping with 70% ethanol before opening in a biological safety cabinet. Transfer the vial contents drop-wise into 14 mL of thaw medium in a sterile 15-mL conical tub. Centrifuge cells at 900 rpm for 4 minutes and resuspend in thaw medium. Transfer contents to the T75 tissue culture flask containing Thaw Medium and place flask in a humidified 37C/5% CO2 incubator. Switch to growth medium at first passage.Propagation Method: Aspirate medium, rinse once in DPBS, add 0.25% Trypsin/EDTA and swirl to coat the cell evenly. Add an equal volume of Growth Medium to inactivate Trypsin after 2-3 minutes incubation at 37C. Centrifuge cells at 900 rpm for 4 minutes and resuspend in growth medium. Cell should be passage or fed at least twice a week.Assay Protocol: Harvest cells from culture in growth medium and resuspend in assay medium. 2.2 Dispense 4000 cells/5 uL/well into 1536-well black/clear bottom plates using a Multidrop dispenser. After the cells were incubated at 37C for 5 hours, 23 nL of compounds dissolved in DMSO were transferred to the assay plate by a PinTool resulting in a 217-fold dilution. Incubate the plates for 16 hours at 37C, 5% CO2. Add 1 uL of 6X LiveBLAzer FRET B/G (CCF4-AM) Substrate Mixture to each well using a BioRAPTR dispenser and incubate the plates at room temperature for 2 hours. Measure fluorescence intensity at 460 and 530 nm emission and 405 nm excitation by an Envision detector. Data is expressed as the ratio of 460nm/530nm emissions. Add 4 uL of Cell-titer Glo to each well using BioRAPTR and incubate the plates at room temperature for 2 hours. Measure fluorescence intensity by a VewLux plate reader.
With CN1CCC[C@@H]1CCO[C@](C)(c1ccccc1)c1ccc(Cl)cc1 the outcome was “inactive”. With NC(=O)[C@@H]1C[C@]2(NC(=O)NC2=O)c2cc(F)ccc2O1 the outcome was “inactive”. CO[C@]1(NC(=O)CSC(F)F)C(=O)N2C(C(=O)O)=C(CSc3nnnn3CCO)CO[C@H]21 was tested, and the outcome was “inactive”. O=C(CS(=O)Cc1ccco1)NC/C=C\COc1cc(CN2CCCCC2)ccn1 (stereo not given) was tested, and the outcome was “inactive”. CC[C@H]1OC(=O)C[C@@H](O)[C@H](C)[C@@H](O[C@@H]2O[C@H](C)[C@@H](O)[C@H](N(C)C)[C@H]2O)[C@@H](CCN2C[C@H](C)C[C@H](C)C2)C[C@@H](C)C(=O)/C=C/C(C)=C/[C@@H]1CO[C@@H]1O[C@H](C)[C@@H](O)[C@@H](OC)[C@H]1OC was tested, and the outcome was “inactive”. For NS(=O)(=O)c1ccc(Cl)c(S(N)(=O)=O)c1, the outcome was “inactive”. With O=C1OC(=O)c2cccc3cccc1c23 the outcome was “inactive”. In the case of O=C(O)c1ccc(O)cc1O, the outcome is reported as “inactive”. With O=S(=O)(O)CO the outcome was “inactive”. CN1c2c(nc(N)[nH]c2=O)NCC1CNc1ccc(C(=O)NC(CCC(=O)O)C(=O)O)cc1 (stereo not given) was tested, and the outcome was “inactive”. For COC(=O)c1cc(C(=O)OC)cc(S(=O)(=O)O)c1, the outcome was “inactive”. In the case of CCOC(=O)c1ccc(OC(=O)CCCCCN=C(N)N)cc1, the outcome is reported as “inactive”. CN1C[C@H]2c3ccccc3Oc3ccc(Cl)cc3[C@@H]2C1 was tested, and the outcome was “inactive”. For CC(Oc1ccccc1)C(=O)N[C@@H]1C(=O)N2[C@@H]1SC(C)(C)[C@@H]2C(=O)O (stereo not given in full), the outcome was “inactive”. For CC(C)(C)C(=O)NCCCC(=O)O, the outcome was “inactive”. For CCCCCCOC(=O)c1cccnc1, the outcome was “inactive”. NC1=NCC2c3ccccc3Cc3ccccc3N12 (stereo not given) was tested, and the outcome was “inactive”. In the case of CC(C)C(=O)OCC(C)(C)C(O)C(C)C (stereo not given), the outcome is reported as “inactive”. With O=C(O)CCC/C=C\C[C@@H]1[C@@H](/C=C/[C@@H](O)COc2cccc(Cl)c2)[C@H](O)C[C@@H]1O the outcome was “inactive”. COc1ccc(C(=O)NCc2ccc(OCCN(C)C)cc2)cc1OC was tested, and the outcome was “inactive”. With [K+] the outcome was “inactive”. For NC(=O)Nc1nc2ccccc2[nH]1, the outcome was “inactive”. With O=C(NNCS(=O)(=O)O)c1ccncc1 the outcome was “inactive”. COc1ccc2c(c1OC)C(=O)O[C@@H]2[C@H]1c2c(cc3c(c2OC)OCO3)CCN1C was tested, and the outcome was “inactive”. Cc1ncsc1CCO was tested, and the outcome was “inactive”. In the case of CC(=O)Nc1ncc([N+](=O)[O-])s1, the outcome is reported as “inactive”. For CC(C)CCC[C@@H](C)[C@H]1CC[C@H]2[C@@H]3CC[C@@H]4C[C@H](O)CC[C@]4(C)[C@H]3CC[C@]12C, the outcome was “inactive”. With CC(C)C[C@H](NC(=O)[C@@H](Cc1c[nH]c2ccccc12)NC(=O)[C@H](Cc1ccc(O)cc1)NC(=O)[C@H](CO)NC(=O)[C@H](Cc1c[nH]c2ccccc12)NC(=O)[C@H](Cc1cnc[nH]1)NC(=O)[C@@H]1CCC(=O)N1)C(=O)N[C@@H](CCCN=C(N)N)C(=O)N1CCC[C@@H]1C(=O)NCC(N)=O the outcome was “inactive”. In the case of NC(=O)Cc1cccc2ccccc12, the outcome is reported as “inactive”. For Cc1ccc2ccccc2c1[N+](=O)[O-], the outcome was “inactive”. O=C(O)Cc1csc(-c2ccc(Cl)cc2)n1 was tested, and the outcome was “inactive”. With CCCC(=O)C(=O)O the outcome was “inactive”. With CC(C)NC[C@@H](O)COc1cccc2ccccc12 the outcome was “inactive”. In the case of Nc1cc(C(=O)O)c(O)c(S(=O)(=O)O)c1, the outcome is reported as “inactive”. Cc1cc(O)ccc1N was tested, and the outcome was “inactive”. For CC(C)=CC(C)(C)C, the outcome was “inactive”. For O=S(=O)(O)c1cccc(S(=O)(=O)O)c1, the outcome was “inactive”. With CCNC(=O)C1CC(C)CCC1C(C)C (stereo not given) the outcome was “inactive”. In the case of COC(=O)NN, the outcome is reported as “inactive”. Cc1scc2c1N(C(=O)CN1CCN(C)CC1)c1ccccc1NC2=O was tested, and the outcome was “inactive”.
